This is part of a sample that, as a whole, favours compounds with a hit. Of some 83,000 tested, about 20% had one in any assay.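 A percent growth of 40 corresponds to 60% growth inhibition; 0 means no net growth; -100 means all cells died. Active threshold: below 10.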 Unmarked numbers belong to inactive results. Calls of active or inactive are those of the source.

The test concerns NCI-H226 lung. The experiment in a line: NCI-60 one-dose screen, 48 h (100 = growth as untreated, 0 = no growth, -100 = all killed). The note with it: 10 µM unless noted. As for the experimental part:
Growth inhibition of the NCI-H226 human Non-Small Cell Lung tumor cell line is measured as a screen for anti-cancer activity. Cells are grown in 96 well plates and exposed to the test compound for 48 hours. Compounds are tested at a single concentration, which is 10^-5 M for most compounds. The reported endpoint is percent growth (GI% or GIPRCNT), where numbers from 0 - 100% represent growth inhibition, and numbers from -100% - 0 represent cell death. For example, a value of 40 represents 60% growth inhibition. A value of 0 means no net growth occurred over the course of the experiment. A value of -40 indicates 40% of cells at the beginning of the experiment died by the end of the experiment. A value of -100 means all cells are dead at the end of the experiment.
NCI-60 Human Tumor Cell Lines Screen was performed using the standard one-dose NCI protocol, which is described in more detail at https://dtp.cancer.gov/discovery_development/nci-60/default.htm.
Compounds with GIPRCNT values below 10 were considered active. Activity score was based on GIPRCNT using the following formula: […]
Score is 0 for GIPRCNT values of 100 or above, 50 for GIPRCNT values of 0, and 100 for GIPRCNT values of -100.
Regarding `Cc1ncc(-c2ccnc(Nc3ccc(S(C)(=O)=O)cc3)n2)n1C(C)C`, the growth is 6.32% (active). For `O=C(NO)c1ccc(Cn2c(=O)n(-c3ccccc3F)c(=O)c3ccccc32)cc1` the value was 17.6%; for `Cc1cc(C(=O)Nc2cc(Oc3ccc4nc(NC(=O)C5CC5)cn4n3)ccc2C)n(C)n1`, 43.3%; for `Cc1cc(N(CCNc2ccnc3cc(Cl)ccc23)Cc2ccc3c(c2)OCO3)nc(N2CCCC2)n1`, 65.4%.

For `COc1cc(Nc2ncc3c(n2)-c2ccc(Cl)cc2C(c2c(F)cccc2OC)=NC3)ccc1C(=O)O`, the growth was 63.2%. For `Cc1cc(O)cc(-c2c(-c3ccnc(-c4cccnc4)c3)cnn2C)c1` the value was 69.5%; for `Cn1cc(-c2ncnc3ccc(-c4cnc(Cl)c(NS(C)(=O)=O)c4)cc23)c2ccccc21`, 16.4%. For `COC(=O)[C@@H](C)CNS(=O)(=O)N(c1cc(C(F)(F)F)cc(C(F)(F)F)c1)C1CCN(Cc2ccc(F)cc2)CC1` the value was 70.1%; for `COC(=O)Nc1nc2ccc(C(=O)c3ccc(N(C)C4COC4)cc3)cc2[nH]1`, 67.2%; for `CN(C)CCOC(=O)Nc1nc2ccc(Sc3ccccc3)cc2[nH]1`, 61.8%.

On to `O=C(N/N=C/c1ccc(Cl)cc1)c1cc(-c2cc3ccccc3o2)nn1-c1ccccc1`, for which the growth was 91.3%.

For `C/C(=C(/c1ccc(Cl)cc1)c1ccc(OCCN2CCCCCC2)cc1)c1ccccc1`, the growth is 95.8%. For the compound `Cn1c(Nc2ccc(C(F)(F)F)cc2)nc2cc(Oc3ccnc(-c4ncc(C(F)(F)F)[nH]4)c3)ccc21`, the growth is 64.5%. For `C[C@@H](Oc1cc(-c2cnn(C3CCNCC3)c2)cnc1N)c1c(Cl)ccc(F)c1Cl` the value was -11.6% (active). For `C=CC(=O)Nc1cc(Nc2nccc(-c3cn(C)c4ccccc34)n2)c(OC)cc1N(C)CCN(C)C` the value was -50.5% (active); for `COc1cc(CCc2cc(NC(=O)c3ccc(N4C[C@@H](C)N[C@@H](C)C4)cc3)n[nH]2)cc(OC)c1`, 46.1%; for `Clc1ccc(/C=C/c2cc(N3CCOCC3)c3cc(Cl)c(Cl)cc3n2)cc1`, 85.5%. `NC1(c2ccc(-c3nc4ccn5c(=O)[nH]nc5c4cc3-c3ccccc3)cc2)CCC1`: the growth is 67.7%. The same measure for `CC(C)(C)CC(C)(C)Nc1c(-c2c(O)c3ccccc3oc2=O)nc2c(Cl)cc(C(F)(F)F)cn12`: 97.5%.

As for `O=C(Nc1ccc(Nc2ncnc3sc4c(c23)CCOC4)cc1)Nc1ccc(Cl)c(C(F)(F)F)c1`, the growth is 103%. The same measure for `Cc1cc(C(=O)NOCCO)c(Nc2ccc(I)cc2F)n(C)c1=O`: 71.2%; for `COc1cc2c(Nc3ccc(Br)cc3F)ncnc2cc1OCC1CCN(C)CC1`: 57.5%. The same measure for `O=C(Cn1cncn1)Nc1ccc(-c2nc3ccccc3s2)cc1`: 75%; for `COc1cc(Nc2c(C#N)cnc3cc(OCCCN4CCN(C)CC4)c(OC)cc23)c(Cl)cc1Cl`: 78.4%; for `O=C(NC[C@H](O)CO)c1ccncc1Nc1ccc(I)cc1F`: 50.2%. The same measure for `COc1ccc(C2CC(=O)c3c(O)c(OC)c(OC)c(OC)c3O2)cc1O` (stereo not given): 89.2%; for `CO[C@H]1C[C@@H]2CC[C@@H](C)[C@@](O)(O2)C(=O)C(=O)N2CCCC[C@H]2C(=O)O[C@H]([C@H](C)C[C@@H]2CC[C@@H](OP(C)(C)=O)[C@H](OC)C2)CC(=O)[C@H](C)/C=C(\C)[C@@H](O)[C@@H](OC)C(=O)[C@H](C)C[C@H](C)\C=C/C=C/C=C/1C`: 40.9%; for `N#CC[C@H](C1CCCC1)n1cc(-c2ncnc3[nH]ccc23)cn1`: 33.7%. On to `CO[C@H]1C[C@@H]2CC[C@@H](C)[C@@](O)(O2)C(=O)C(=O)N2CCCC[C@H]2C(=O)O[C@H]([C@H](C)C[C@@H]2CC[C@@H](O)[C@H](OC)C2)CC(=O)[C@H](C)/C=C(\C)[C@@H](O)[C@@H](OC)C(=O)[C@H](C)C[C@H](C)\C=C/C=C/C=C/1C`, for which the growth is 47.9%. For `Nc1cc2c(cc1Br)-c1c(C(=O)O)cccc1C2O` (stereo not given) the value was 100%; for `CN1CC[C@@H](c2c(O)cc(O)c3c(=O)cc(-c4ccccc4Cl)oc23)[C@@H]1CO`, 7.7% (active). The same measure for `CSc1nc2ncnc(SC)c2[nH]1`: 98.2%; for `NC1(C(=O)N[C@@H](CCO)c2ccc(Cl)cc2)CCN(c2ncnc3[nH]ccc23)CC1`: 17.3%. For `Cc1ccsc1C(NC(=O)c1ccccc1)c1cc(Cl)c2cccnc2c1O` (stereo not given) the value was 38.5%; for `Cc1nc(NC(=O)N2CCC[C@H]2C(N)=O)sc1-c1ccnc(C(C)(C)C(F)(F)F)c1`, 71%. As to `C=CC[n+]1c(/C=C2\Sc3ccccc3N2C)sc(-c2ccccc2)c1-c1ccccc1`, the growth was 10.3%. The same measure for `COc1c(OCCCN2CCOCC2)ccc2c3n(c(=NC(=O)c4cnc(N)nc4)nc12)CCN3`: 23.7%; for `COc1cc(NCCCN)c2ncccc2c1`: 92.7%; for `Cc1ccc(C(=O)Nc2ccc(CN3CCN(C)CC3)c(C(F)(F)F)c2)cc1C#Cc1cnc2cccnn12`: -96.8% (active). The same measure for `COc1ccc2c(CCC(c3ccccc3)c3ccccc3)c3[n+](cc2c1OC)CCc1cc2c(cc1-3)OCO2`: 24.7%.
